The record followed here is PubChem BioAssay.

Values joined by “and” are separate entries in the source; they are usually repeats but may differ in a detail not shown here. Identical values can stand only once. Results filed as inconclusive are left out. Active and inactive are the calls of the source.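 How the source made its calls, unless noted: active means compounds whose cell count with miR-34 switched on is under 0.7 times the count with it off; inactive means the rest.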

Assay [1] is described as follows: hESC survival regulators, cell-based (AID 493140; call rule not given here;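 further: cells exposed to compounds for four days before counting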). To be noted: human embryonic stem cell survival screen; stronger effect = higher value.
Assay [2] in a line: liver-stage malaria parasite growth inhibition, primary screen, cell-based, HepG2, luciferase luminescence, HepG2 viability (AID 624349; in the data active means parasite load remaining mostly below about 12%, no sharp cut-off; inactive means mostly above about 10%;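 further: 100% = mean of DMSO negative control wells on the same plate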). Particulars: P. berghei liver stage in HepG2, luciferase luminescence, concentration not given here; parasite load remaining: stronger effect = lower value; viability: measured here: HepG2 viability without parasites.
Assay [3] is described as follows: sensitizers of A549 cells to miR-34 induction, primary screen, imaging, A549 dox-inducible miR-34, nuclei and caspase counts (AID 1347080). Particulars: A549 miR-34 inducible, Hoechst nuclei count, 48 h.
Assay [4] can be described thus: survival rescue of mitochondrial mutant cells in low glucose, primary screen, MELAS cybrids, Rieske KO mouse fibroblasts, CellTiter-Glo (AID 1508586;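 active means mean z-score across replicates of 1.96 or higher in either the MELAS or the Rieske mutant cell line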;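 further: z relative to plate mean and SD of compound and empty wells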). In general terms: In ATP-based viability assays light output follows the ATP content of the culture.
The nature of assay [5]: viability rescue of complex I mutant cybrids, primary screen, cell-based, galactose medium, ATP luminescence (AID 1645843;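 active means z-score of at least 1.8 in each of two replicates, scored against plate mean and spread of sample wells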;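 further: positive z means more ATP and so rescue of galactose-driven cybrid death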). To be noted: complex I mutant cybrid cells, 72 h, stronger effect = higher value.
Assay [6] deals with ATP-dependent translocase ABCB1 (Homo sapiens) (UniProt P08183). Description: MDR1 (ABCB1) efflux transporter inhibition, cell-based (AID 377; in the data active means fluorescence slope change above about 50%). Particulars: MDR1-expressing cells, fluorescent substrate accumulation slope; stronger effect = higher value; concentration not given here.
Chain of ATP-dependent translocase ABCB1 (Homo sapiens) (P08183 whole entry, looked up): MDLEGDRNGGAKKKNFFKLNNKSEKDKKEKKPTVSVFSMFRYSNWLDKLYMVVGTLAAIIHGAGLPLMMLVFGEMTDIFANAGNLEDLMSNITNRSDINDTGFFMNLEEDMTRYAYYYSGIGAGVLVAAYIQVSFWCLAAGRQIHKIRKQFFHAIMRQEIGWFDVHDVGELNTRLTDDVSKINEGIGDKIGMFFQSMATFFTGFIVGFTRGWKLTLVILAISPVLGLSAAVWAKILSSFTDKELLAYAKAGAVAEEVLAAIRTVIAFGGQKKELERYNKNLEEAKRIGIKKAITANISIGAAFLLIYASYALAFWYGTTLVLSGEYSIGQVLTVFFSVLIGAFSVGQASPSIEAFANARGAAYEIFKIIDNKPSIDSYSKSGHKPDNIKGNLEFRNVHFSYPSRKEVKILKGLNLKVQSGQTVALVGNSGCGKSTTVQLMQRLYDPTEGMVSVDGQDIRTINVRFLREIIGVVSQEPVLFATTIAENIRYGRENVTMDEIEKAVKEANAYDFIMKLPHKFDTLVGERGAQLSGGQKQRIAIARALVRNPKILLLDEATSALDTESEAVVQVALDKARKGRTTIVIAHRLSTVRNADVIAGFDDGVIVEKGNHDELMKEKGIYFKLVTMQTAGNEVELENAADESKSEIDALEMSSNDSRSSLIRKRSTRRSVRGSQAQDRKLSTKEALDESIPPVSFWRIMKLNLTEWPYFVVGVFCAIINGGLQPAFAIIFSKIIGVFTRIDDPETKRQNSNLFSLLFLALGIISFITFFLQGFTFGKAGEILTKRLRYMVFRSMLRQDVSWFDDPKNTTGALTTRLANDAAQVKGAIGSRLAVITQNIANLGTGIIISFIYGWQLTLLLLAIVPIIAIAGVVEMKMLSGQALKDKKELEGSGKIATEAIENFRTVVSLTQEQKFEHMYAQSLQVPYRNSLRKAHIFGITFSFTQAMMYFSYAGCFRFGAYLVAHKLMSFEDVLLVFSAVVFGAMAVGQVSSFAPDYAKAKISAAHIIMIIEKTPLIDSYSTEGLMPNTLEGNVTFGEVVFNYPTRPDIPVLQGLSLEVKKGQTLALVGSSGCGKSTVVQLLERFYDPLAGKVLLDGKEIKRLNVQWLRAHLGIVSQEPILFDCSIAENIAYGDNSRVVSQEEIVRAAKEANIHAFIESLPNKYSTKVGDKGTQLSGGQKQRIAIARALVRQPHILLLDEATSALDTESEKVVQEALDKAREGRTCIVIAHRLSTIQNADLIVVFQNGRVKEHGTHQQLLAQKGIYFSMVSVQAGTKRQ
The mark [7] stands for this setting: measured here: relative caspase fold change +Dox/-Dox.
[8] abbreviates: measured here: total cells with miR-34 induction, stronger effect = lower value.
Where [9] appears, read: measured here: total cells without miR-34 induction.
Where [10] appears, read: MELAS cybrid survival, CellTiter-Glo 48 h, stronger effect = higher value.
The mark [11] stands for this setting: Rieske KO mouse fibroblast survival, CellTiter-Glo 72 h.
Where [12] appears, read: stronger effect = lower value, cell number ratio, induced over uninduced.

Usually viability stands for a read-out of living cells in per cent, often relative to untreated cells. Regarding `CC(=O)OCC(=O)[C@H]1CC[C@H]2[C@@H]3CC[C@H]4C[C@H](O)CC[C@]4(C)[C@H]3C(=O)C[C@]12C`, the survival in assay [1] was 32.2 (inactive). The parasite load remaining in assay [2] is 133% (inactive). For the same compound, the viability in assay [2] was determined as 77.5%. In addition, the fold change in assay [3] (stronger effect = lower value) is 0.969 (inactive); in assay [3] (setting [7]) it was 0.588. The results for the cell count in assay [3] (setting [8]) and in assay [3] (setting [9]) were 8940 and 9230, respectively. The values for the z-score in assay [4] (setting [10]) and in assay [4] (setting [11]) were -0.0226 (inactive) and 0.294, respectively.
Take `CN[C@@H]1[C@@H](O)[C@@H](O[C@@H]2[C@@H](O)[C@H](O[C@H]3O[C@H]([C@@H](C)NC)CC[C@H]3N)[C@@H](N)C[C@H]2N)OC[C@]1(C)O`: the parasite load remaining in assay [2] was 20.1% (inactive). For the same compound, in assay [2], the viability came to 64.5%. The results for the fold change in assay [3] (stronger effect = lower value) and in assay [3] (setting [7]) were 0.872 (inactive) and 1.03, respectively. Also, the cell count in assay [3] (setting [8]) came out at 10000; in assay [3] (setting [9]) it was 11500. Besides, the results for the z-score in assay [4] (setting [10]) and in assay [4] (setting [11]) were 0.508 (inactive) and 0.179, respectively.
As to `COc1cccc([C@@]2(O)CCCCC2CN(C)C)c1` (stereo not given in full), the fold change in assay [3] (stronger effect = lower value) was 0.881 (inactive); in assay [3] (setting [7]), 1.09. Further, the results for the cell count in assay [3] (setting [8]) and in assay [3] (setting [9]) were 9920 and 11300, respectively. Besides, in assay [5], the z-score was 0.56 (inactive).
Consider `C[N+]1([O-])[C@@H]2CC(OC(=O)[C@H](CO)c3ccccc3)C[C@H]1[C@@H]1O[C@@H]12` (stereo not given in full), for which, in assay [6], the fluorescence slope change is 76.2% (active). In addition, the survival in assay [1] is 10.4 (inactive). In addition, the parasite load remaining in assay [2] is 3.97% (inactive) and 96.4% (inactive). Moreover, the viability in assay [2] is 30.6% and 90.4%. In addition, the fold change in assay [3] (setting [12]) was 0.882 (inactive); in assay [3] (setting [7]) it was 1.03. Moreover, the cell count in assay [3] (setting [8]) is 8380; in assay [3] (setting [9]) it was 9510. The z-score in assay [4] (setting [10]) is -1.22 (inactive); in assay [4] (setting [11]), -0.531.
Take `Oc1ccc2c3c1OC1c4[nH]c5ccccc5c4C[C@@]4(O)C(C2)N(CC2CC2)CC[C@]314` (stereo not given in full): the values for the fold change in assay [3] (stronger effect = lower value) and in assay [3] (setting [7]) were 0.943 (inactive) and 1.78, respectively. Further, the cell count is 8150 in assay [3] (setting [8]) and 8650 in assay [3] (setting [9]). Moreover, the z-score in assay [5] was -0.925 (inactive).
With `C[C@]12CCC(O)CC1=CCC1C2CC[C@@]2(C)C1CC[C@]2(C)O` (stereo not given in full), the fold change in assay [3] (stronger effect = lower value) was 0.929 (inactive); in assay [3] (setting [7]), 1.41. Besides, the cell count in assay [3] (setting [8]) stood at 9340; in assay [3] (setting [9]), 10100. The z-score in assay [5] is -0.34 (inactive).
Regarding `C[C@]12CCC(=O)C=C1CC[C@@H]1[C@@H]2C(=O)C[C@]2(C)C(=O)CC[C@@H]12`, the survival in assay [1] is 4.17 (inactive). Also, the parasite load remaining in assay [2] is 81.1% (inactive). The viability in assay [2] turned out to be 96.5%. The fold change was 0.907 (inactive) in assay [3] (stronger effect = lower value) and 0.858 in assay [3] (setting [7]). The figures for the cell count in assay [3] (setting [8]) and in assay [3] (setting [9]) were 9500 and 10500, respectively. Besides, the z-score in assay [4] (setting [10]) is 0.15 (inactive); in assay [4] (setting [11]), -0.446.
`C[C@]12CC[C@@H](O)C[C@@H]1CC[C@@H]1[C@@H]2CC[C@]2(C)C(=O)CC[C@@H]12`: the survival in assay [1] was 13.1 (inactive). The parasite load remaining in assay [2] was 90.4% (inactive) and 71.8% (inactive). Also, in assay [2], the viability was 90.3% and 79.5%. Also, the fold change is 0.869 (inactive) in assay [3] (stronger effect = lower value) and 1.48 in assay [3] (setting [7]). Also, the cell count is 8170 in assay [3] (setting [8]) and 9410 in assay [3] (setting [9]). The z-score is 0.119 (inactive) in assay [4] (setting [10]) and -0.286 in assay [4] (setting [11]).
As for `O=C1OCCN1N=Cc1ccc([N+](=O)[O-])o1`, in assay [6], the fluorescence slope change was 82.1% (active). In assay [1], the survival is 4.33 (inactive). Also, the parasite load remaining in assay [2] was 34.2% (inactive). Also, the viability in assay [2] was found to be 103%. Moreover, the fold change was 0.869 (inactive) in assay [3] (setting [12]) and 1.27 in assay [3] (setting [7]). The cell count in assay [3] (setting [8]) came out at 7950; in assay [3] (setting [9]), 9150. Besides, the z-score is -1.23 (inactive) in assay [4] (setting [10]) and -1.17 in assay [4] (setting [11]).
